High-throughput results: PubChem, National Center for Advancing Translational Sciences (NCATS)
p53 reactivator: restores transcriptional activity of mutant p53; H1299 p53-A138V BP100-luciferase reporter, luminescence, 24 h; Potency, µM (top dose mostly 92.2 µM), for inactives: at the top dose activity change, positive = activation, actives largely listed as activators; 0.063% of 320,000 active; AID 504706; active = well fitted activation curve with a large enough effect; inconclusive = small, poorly fitted or top-dose-only effect; inactive = no such curve, though single readings can be large or run the other way; also: potency is read from the fitted curve at half-maximal effect; % of control where 0% means no effect; nearly all actives have a fitted effect of over 45% in size
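H1299 (p53-null), stable ts p53-A138V + BP100-Luc; 1000 cells/well, Opti-MEM/10% FBS; cpd 4 pt, 1:5; 24 h, 37 deg C, 5% CO2; detection reagent 10 min RT; luminescence.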
TRPV1 ag: activates the human vanilloid receptor TRPV1. 0.19% of 320,000 active. TRPV1-expressing cells, Fluo-8 calcium influx, agonist mode. activation, % at 8.33 µM. Q8NER1; in the data active = activation above about 80%; inconclusive = between about 30% and that limit; also: 0% is about no effect
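Fluo-8 calcium influx in TRPV1-expressing cells, kinetic read (ex 480/em 520 nm). Compound added and read 3 min for agonist activity, followed by capsaicin at EC20 final and 2 min further read for enhancement.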
KCNH2 3.1 inh: inhibitors of human KCNH2 3.1 potassium channel isoform | U2OS KCNH2 3.1, thallium flux FluxOr; hits give low values | activity change, % (tested at about 1.8 µM) | 0.95% of 340,000 active | AID 720553;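 active = maximum activity change below -70%; inconclusive = maximum activity change from -70% to -50%; inactive = maximum activity change above -50%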;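 also: thallium influx rate constant from kinetic fluorescence after stimulation buffer; % is scaled to controls: 0 for no effect and ±100 for the full control effect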
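U2OS cells transduced with KCNH2 3.1 mutant virus (1.77 x 10^8 /mL, 4 h), plated overnight at 37 C, loaded 45 min with FluxOr dye plus Red40 quencher. Thallium flux rate constant from kinetic reads after stimulation buffer, normalised to controls.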
KCNH2 WT inh: inhibitors of human wildtype KCNH2 potassium channel; activity change, % at 1.84 µM; AID 720551; U2OS, BacMam KCNH2, thallium flux FluxOr; hits give low values; 0.37% of 340,000 active;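 active = maximum activity change below -70%; inconclusive = maximum activity change between -70% and -50%; inactive = maximum activity change above -50%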; also: % is scaled to controls: 0 for no effect and ±100 for the full control effect
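U2OS cells transduced with wild-type KCNH2 virus are loaded with FluxOr dye for 45 min, and thallium flux is measured in kinetic reads before and after stimulation buffer. Rate constants are normalized to DMSO controls.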
TRPV1 PAM: enhances activation of the human vanilloid receptor TRPV1; potentiation, % at 8.33 µM; AID 540277; 0.02% of 320,000 active; Q8NER1; TRPV1-expressing cells, Fluo-8 calcium influx, capsaicin EC20 potentiation; in the data active = potentiation above about 80%; inconclusive = between about 30% and that limit; also: 0% is about no effect
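Cells expressing TRPV1 were dye-loaded with Fluo-8 and read kinetically: 10 s baseline, 3 min after compound (agonist portion), then 2 min after EC20 capsaicin (allosteric enhancer portion). Calcium-bound dye fluorescence at 480/520 nm.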
ClpP mod: qHTS Assay for Activators of ClpP | ATP-dependent Clp protease proteolytic subunit (Bacillus subtilis (strain 168)), P80244 | purified B. subtilis ClpP, FRET peptide cleavage, 20 min | 1.9% of 340,000 active | Potency, µM (top dose mostly 57.5 µM), inactives show at the top dose activity change, negative = active; active = well fitted falling curve with a large enough effect; inconclusive = small, poorly fitted or top-dose-only effect; inactive = no such curve, though single readings can be large or run the other way; also: potency is read from the fitted curve at half-maximal effect; the source files actives as falling curves though it sought activators and does not explain the sign; nearly all actives have a fitted effect of over 65% in size
Target sequence (P80244 whole entry, looked up): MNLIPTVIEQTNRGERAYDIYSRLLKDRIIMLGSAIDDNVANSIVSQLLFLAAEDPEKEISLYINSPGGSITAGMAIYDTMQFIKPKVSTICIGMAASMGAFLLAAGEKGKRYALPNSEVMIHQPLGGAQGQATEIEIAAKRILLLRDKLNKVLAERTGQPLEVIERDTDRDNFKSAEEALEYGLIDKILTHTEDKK
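FRET quenching reversal measured ClpP activation: 10 microg/mL B. subtilis ClpP at pH 8 with the FRET-FV decapeptide, read at 430 nm after 320 nm excitation. The 20-min minus 0-min signal was scaled between DMSO/no-enzyme wells and ADEP (5.8 microM final).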
* = called active by the depositor; u = inconclusive; x = no result given; + = active, no number. Most compounds without a hit are left out; they make up all but 2.6% or so of the library.

SMILES | p53 reactivator | TRPV1 ag | KCNH2 3.1 inh | KCNH2 WT inh | TRPV1 PAM | ClpP mod
C/C(=N\Nc1nc2ccccc2[nH]1)c1ccccn1 | 8.9µM* | 5 | x | x | 0 | x
C/C(=N/NC(=O)CN1CCN(Cc2ccccc2)CC1)c1ccc([N+](=O)[O-])cc1 | -6% | 0 | -79* | -11 | 8 | x
COc1ccccc1/C=C(/C(=O)OCC(=O)Nc1cc(C)ccc1C)c1ccccc1 | 0% | -5 | -3 | + | 7 | x
Cc1cccc(CS(=O)(=O)CC2Nc3ccc(C(=O)NCc4ccccc4Cl)cc3NC2=O)c1 (configuration not stated) | x | x | x | x | x | 5%
CC1(C(=O)NS(=O)(=O)C2CC2)CCCN(C(=O)c2ccc3ccccc3c2)C1 (configuration not stated) | x | x | x | x | x | -1%
O=C(Nc1ccccc1C(=O)O)/C(=C/c1ccc(Cl)cc1Cl)NC(=O)c1ccco1 | -3% | -3 | 5 | 7 | 23 | 35µM*
Cc1noc(C)c1S(=O)(=O)N(C)C[C@H]1Oc2ccc(NC(=O)Cn3cnnn3)cc2C(=O)N([C@H](C)CO)C[C@@H]1C | 4% | x | -6 | -5 | x | -1%
Cc1ccc(NC(=O)Cn2c(=O)n(Cc3ccc(C(=O)NCc4ccc5c(c4)OCO5)cc3)c(=O)c3ccccc32)cc1 | x | x | x | x | x | 22µM*
Cc1nnc(SCc2nnc(-c3cccs3)o2)n1Cc1ccccc1 | -1% | -9 | -2 | -18 | -12 | -1%
Cc1cccc(CNC(=O)c2ccc3nc(Cc4ccccc4)oc3c2)c1 | x | x | x | x | x | -1%
Cc1cccc(C(=O)Nc2cc3nn(-c4ccc(C(C)C)cc4)nc3cc2C)c1 | x | x | x | x | x | 10µM*
CCN(CC)CCCNc1oc(-c2ccc(OC)c(OC)c2)nc1C#N | 2% | 3 | 11 | 2 | 2 | -2%
CCOc1cccc(NC(=O)c2sc3nc(-c4ccc(F)cc4)ccc3c2N)c1 | x | x | x | x | x | -2%
O=C(Nc1ccc(F)cc1)C(c1cc2ccccc2o1)N1CCN(C(=O)c2ccco2)CC1 (configuration not stated) | x | x | x | x | x | -5%
COc1ccc(-n2c(SCC(=O)Nc3ccc(Br)cc3)nc(O)cc2=O)cc1 | 8% | 2 | 3 | 2 | 11 | 25µM*
COc1nc(OC)nc(N2CCC(C(=O)NCc3ccco3)CC2)n1 | -3% | -4 | -4 | -7 | 4 | 0%
Cc1ccc(NC(=O)CCN2CCN(C/C=C/c3ccccc3)CC2)cc1C | -8% | 1 | -96* | -39 | 3 | -2%
Cc1noc(C)c1CSCC(=O)Nc1cc(Cl)ccc1N1CCCCC1 | 0% | -1 | 6 | 3 | 11 | 25µM*
COc1cccc(NC(=O)c2ccc(-c3ccc([N+](=O)[O-])cc3)o2)c1 | 4% | 2 | -21 | 47 | 5 | x
COc1cc(Cn2c3ccc(NC(=O)CCc4ccc(O)cc4)cc3c(=O)n2C)ccc1F | x | x | x | x | x | 5%
CCC(=O)Nc1ccccc1C(=O)OCC(=O)Nc1ccc(S(N)(=O)=O)cc1 | -5% | 0 | -10 | -1 | 6 | -29%
Cc1nnc2sc(SCC(=O)Nc3ccc(Br)cc3)nn2c1=O | -1% | -2 | 6 | 2 | 3 | 25µM*
COC(=O)c1cc2oc3ccccc3c2n1Cc1c(F)cccc1Cl | x | x | x | x | x | 2.5µM*
Cc1sc2ccccc2[n+]1CC(=O)c1ccc(F)cc1 | x | x | x | x | x | -3%
CC(C)(C)c1ccc(/C=C/C(=O)N2CCc3ccccc3C2)cc1 | -1% | u | 2 | 0 | -13 | -1%
SMILES | p53 reactivator | TRPV1 ag | KCNH2 3.1 inh | KCNH2 WT inh | TRPV1 PAM | ClpP mod
C/C(=N\Nc1nc2ccccc2[nH]1)c1cc2ccccc2o1 | 13% | 9 | -17 | 4 | 0 | 0%
O=CC(=O)c1ccc(Cl)cc1 | x | x | x | x | x | 0%
CCOc1ccc(S(=O)(=O)Nc2c(C)n(C)n(-c3ccccc3)c2=O)cc1 | 1% | 0 | 17 | -197* | -5 | x
CC(=O)c1ccc(NC(=O)CN2CCN(CC(=O)Nc3ccc(C(C)=O)cc3)CC2)cc1 | 0% | -1 | -102* | 6 | -15 | x
Cc1ccc(-n2nnc3c(sc4nc(C)c(C)cc43)c2=O)cc1Cl | x | x | x | x | x | 1%
Cc1ccc2c(c1)c1ncnc(N3CCOCC3)c1n2C | u | 10 | 13 | -3 | -4 | 36%
CC(=O)Nc1ccc(Nc2ncnc3c2c(-c2ccccc2)cn3-c2ccccc2)cc1 | x | x | x | x | x | -12%
O=C(Nc1ccccc1Cl)N1CCN(c2ccccn2)CC1 | 6% | 10 | 27 | 1 | -5 | 22µM*
Cc1nnc(NC(=O)CSCc2cc(=O)c3ccc(C)c(C)c3[nH]2)s1 | x | x | x | x | x | -9%
O=C(c1ccc2c(c1)N(Cc1c(F)cccc1Cl)C(=O)c1ccccc1S2)N1CCOCC1 | x | x | x | x | x | -4%
CCN(CC)CCCNC(=O)c1nn(C)c2c1CSc1ccccc1-2 | x | x | x | x | x | -1%
COc1ccc(CCn2c(=S)[nH]c(=O)c3nccnc32)cc1OC | x | x | x | x | x | 0%
Cc1cccc(-c2noc(-c3cc(C(C)C)[nH]n3)n2)c1 | x | x | x | x | x | -2%
CC1Cc2cc(S(=O)(=O)NCc3ccccc3Cl)ccc2N1C(=O)C1CCC1 (configuration not stated) | x | x | x | x | x | -1%
CCC(C(=O)NC1CCCCC1)n1c(SCc2ccccc2F)nc2ccncc21 (configuration not stated) | 27% | 28 | -118* | 5 | -10 | -12%
CCOC(=O)c1cc(S(=O)(=O)NCc2ccc(C)cc2)[nH]n1 | x | x | x | x | x | -3%
COc1cc(OC)c(OC)cc1/C=C/c1nccc2ccccc12 | x | x | x | x | x | -1%
Nc1c(Br)cc(/C=C2\C=Cc3ccccc32)cc1Br | x | x | x | x | x | -1%
COc1ccc(-c2cc(C(F)(F)F)nc(SCCC(=O)N3CCN(C)CC3)n2)cc1 | x | x | 8 | -4 | x | -2%
CCCSc1ccc(-c2nn(-c3ccccc3)cc2/C=C(/C#N)C(=O)N2CCOCC2)cc1 | 21% | 101* | -9 | -3 | 22 | u
Nc1c(S(=O)(=O)c2cccs2)c2nc3ccccc3nc2n1Cc1ccccc1 | -1% | -2 | 4 | -18 | 13 | 35µM*
COc1cc(NC(C)=O)c2ncccc2c1[N+](=O)[O-] | 3% | -5 | -16 | -4 | 4 | 22µM*
CCN1CCN(c2cc3c(cc2F)c(=O)c(S(=O)(=O)c2ccc(OC)cc2)cn3CC)CC1 | x | x | x | x | x | 7.9µM*
Nc1c(C(=O)NCCN2CCOCC2)c2nc3ccccc3nc2n1-c1ccccc1 | -8% | 4 | 1 | 0 | 1 | 11µM*
